{"source": "the supplement of paper PMC6853941", "data": [{"system": "MCF10A", "assay": "perturbation Mahalanobis distance of morphological profile vs DMSO controls (Mahalanobis distance (SD units)); higher = stronger morphological change, active = 7 or more", "settings": "screen batch: Batch1_Mahalanobis_Distance; 72 h", "protocol": "(§1)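 MCF10A cells were seeded onto drugs dispensed acoustically into 384-well plates, using one dose per drug chosen from its human peak plasma concentration, and incubated for 72 h at 37 °C. Cells were stained for DNA, tubulin and mitochondria and imaged; 78 CellProfiler features were extracted, plate-normalised and compared with DMSO wells.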", "values": [{"smiles": "NCC1(CC(=O)O)CCCCC1", "note": "[Gabapentin] (122.6 µM)", "perturbation Mahalanobis distance": "2.06 (inactive)"}, {"smiles": "CN1C[C@H](C(=O)N[C@]2(C)O[C@@]3(O)[C@@H]4CCCN4C(=O)[C@H](Cc4ccccc4)N3C2=O)C[C@@H]2c3cccc4[nH]cc(c34)C[C@H]21", "note": "[Dihydroergotamine] (74 µM)", "perturbation Mahalanobis distance": "2.63 (inactive)"}, {"smiles": "Cc1cccc([C@H](C)c2cnc[nH]2)c1C", "note": "[Dexmedetomidine] (42 µM)", "perturbation Mahalanobis distance": "2.48 (inactive)"}, {"smiles": "NCC(CC(=O)O)c1ccc(Cl)cc1", "note": "(stereo not drawn) [Baclofen] (4.7 µM)", "perturbation Mahalanobis distance": "1.93 (inactive)"}, {"smiles": "CCC(C)C(C)(COC(N)=O)COC(N)=O", "note": "(stereo not drawn) [Mebutamate] (144.2 µM)", "perturbation Mahalanobis distance": "2.17 (inactive)"}, {"smiles": "NC(=O)CS(=O)C(c1ccccc1)c1ccccc1", "note": "(stereo not drawn) [Armodafinil] (27.1 µM)", "perturbation Mahalanobis distance": "3.56 (inactive)"}, {"smiles": "O=[N+]([O-])O[C@H]1CO[C@H]2[C@@H]1OC[C@H]2O[N+](=O)[O-]", "note": "[Isosorbide Dinitrate] (0.13 µM)", "perturbation Mahalanobis distance": "2.18 (inactive)"}, {"smiles": "O=C1CC[C@@]2(O)[C@H]3Cc4ccc(O)c5c4[C@@]2(CCN3CC2CC2)[C@H]1O5", "note": "[Naltrexone] (0.44 µM)", "perturbation Mahalanobis distance": "3.73 (inactive)"}, {"smiles": "COc1cc2c(cc1OC)C1CC(=O)C(CC(C)C)CN1CC2", "note": "(stereo not drawn) [Tetrabenazine] (10 µM)", "perturbation Mahalanobis distance": "4.2 (inactive)"}, {"smiles": "CCN(C(C)=O)c1cccc(-c2ccnc3c(C#N)cnn23)c1", "note": "[Zaleplon] (1.6 µM)", "perturbation Mahalanobis distance": "2.43 (inactive)"}, {"smiles": "CN(C)C(=O)Oc1ccc[n+](C)c1", "note": "[Pyridostigmine  Bromide] (5.5 µM)", "perturbation Mahalanobis distance": "2.83 (inactive)"}, {"smiles": "C[C@]12CC[C@H]3[C@@H](CCC4=CC(=O)CC[C@@]43C)[C@@H]1CC[C@@H]2O", "note": "[Testosterone] (0.17 µM)", "perturbation Mahalanobis distance": "3.32 (inactive)"}, {"smiles": "O=C(O)CCCc1ccc(N(CCCl)CCCl)cc1", "note": "[Chlorambucil] (8.1 µM)", "perturbation Mahalanobis distance": "2.75 (inactive)"}, {"smiles": "C[C@]12CC[C@H]3[C@@H](CC[C@@]45O[C@@H]4C(O)=C(C#N)C[C@]35C)[C@@H]1CC[C@@H]2O", "note": "[Trilostane] (308.7 µM)", "perturbation Mahalanobis distance": "3.36 (inactive)"}, {"smiles": "NC1CC1c1ccccc1", "note": "(stereo not drawn) [Tranylcypromine] (7.5 µM)", "perturbation Mahalanobis distance": "2.27 (inactive)"}, {"smiles": "COC[C@@H](NC(C)=O)C(=O)NCc1ccccc1", "note": "[Lacosamide] (49.9 µM)", "perturbation Mahalanobis distance": "3.59 (inactive)"}, {"smiles": "C[C@]12Cc3cn[nH]c3C[C@@H]1CC[C@@H]1[C@@H]2CC[C@@]2(C)[C@H]1CC[C@]2(C)O", "note": "[Stanozolol] (62.7 µM)", "perturbation Mahalanobis distance": "2.14 (inactive)"}, {"smiles": "CC[C@@H](CO)NC(=O)[C@@H]1C=C2c3cccc4[nH]cc(c34)C[C@H]2N(C)C1", "note": "[Methylergonovine] (44 µM)", "perturbation Mahalanobis distance": "2.29 (inactive)"}, {"smiles": "CC(C)(O)C(=O)Nc1ccc([N+](=O)[O-])c(C(F)(F)F)c1", "note": "[Hydroxyflutamide] (27.1 µM)", "perturbation Mahalanobis distance": "5.03 (inactive)"}]}, {"system": "MCF10A", "assay": "perturbation Mahalanobis distance of morphological profile vs DMSO controls (Mahalanobis distance (SD units)); higher = stronger morphological change, active = 7 or more", "settings": "screen batch: Batch2_Mahalanobis_Distance; 72 h", "protocol": "as §1", "values": [{"smiles": "NCC1(CC(=O)O)CCCCC1", "note": "[Gabapentin] (122.6 µM)", "perturbation Mahalanobis distance": "2.79 (inactive)"}, {"smiles": "CN1C[C@H](C(=O)N[C@]2(C)O[C@@]3(O)[C@@H]4CCCN4C(=O)[C@H](Cc4ccccc4)N3C2=O)C[C@@H]2c3cccc4[nH]cc(c34)C[C@H]21", "note": "[Dihydroergotamine] (74 µM)", "perturbation Mahalanobis distance": "3.4 (inactive)"}, {"smiles": "Cc1cccc([C@H](C)c2cnc[nH]2)c1C", "note": "[Dexmedetomidine] (42 µM)", "perturbation Mahalanobis distance": "2.42 (inactive)"}, {"smiles": "NCC(CC(=O)O)c1ccc(Cl)cc1", "note": "(stereo not drawn) [Baclofen] (4.7 µM)", "perturbation Mahalanobis distance": "1.48 (inactive)"}, {"smiles": "CCC(C)C(C)(COC(N)=O)COC(N)=O", "note": "(stereo not drawn) [Mebutamate] (144.2 µM)", "perturbation Mahalanobis distance": "3.78 (inactive)"}, {"smiles": "NC(=O)CS(=O)C(c1ccccc1)c1ccccc1", "note": "(stereo not drawn) [Armodafinil] (27.1 µM)", "perturbation Mahalanobis distance": "2.45 (inactive)"}, {"smiles": "O=[N+]([O-])O[C@H]1CO[C@H]2[C@@H]1OC[C@H]2O[N+](=O)[O-]", "note": "[Isosorbide Dinitrate] (0.13 µM)", "perturbation Mahalanobis distance": "2.62 (inactive)"}, {"smiles": "O=C1CC[C@@]2(O)[C@H]3Cc4ccc(O)c5c4[C@@]2(CCN3CC2CC2)[C@H]1O5", "note": "[Naltrexone] (0.44 µM)", "perturbation Mahalanobis distance": "3.37 (inactive)"}, {"smiles": "COc1cc2c(cc1OC)C1CC(=O)C(CC(C)C)CN1CC2", "note": "(stereo not drawn) [Tetrabenazine] (10 µM)", "perturbation Mahalanobis distance": "3.85 (inactive)"}, {"smiles": "CCN(C(C)=O)c1cccc(-c2ccnc3c(C#N)cnn23)c1", "note": "[Zaleplon] (1.6 µM)", "perturbation Mahalanobis distance": "3.38 (inactive)"}, {"smiles": "CN(C)C(=O)Oc1ccc[n+](C)c1", "note": "[Pyridostigmine  Bromide] (5.5 µM)", "perturbation Mahalanobis distance": "2.49 (inactive)"}, {"smiles": "C[C@]12CC[C@H]3[C@@H](CCC4=CC(=O)CC[C@@]43C)[C@@H]1CC[C@@H]2O", "note": "[Testosterone] (0.17 µM)", "perturbation Mahalanobis distance": "3.14 (inactive)"}, {"smiles": "O=C(O)CCCc1ccc(N(CCCl)CCCl)cc1", "note": "[Chlorambucil] (8.1 µM)", "perturbation Mahalanobis distance": "8.46 (active)"}, {"smiles": "C[C@]12CC[C@H]3[C@@H](CC[C@@]45O[C@@H]4C(O)=C(C#N)C[C@]35C)[C@@H]1CC[C@@H]2O", "note": "[Trilostane] (308.7 µM)", "perturbation Mahalanobis distance": "2.45 (inactive)"}, {"smiles": "NC1CC1c1ccccc1", "note": "(stereo not drawn) [Tranylcypromine] (7.5 µM)", "perturbation Mahalanobis distance": "3.55 (inactive)"}, {"smiles": "COC[C@@H](NC(C)=O)C(=O)NCc1ccccc1", "note": "[Lacosamide] (49.9 µM)", "perturbation Mahalanobis distance": "2.67 (inactive)"}, {"smiles": "C[C@]12Cc3cn[nH]c3C[C@@H]1CC[C@@H]1[C@@H]2CC[C@@]2(C)[C@H]1CC[C@]2(C)O", "note": "[Stanozolol] (62.7 µM)", "perturbation Mahalanobis distance": "3.12 (inactive)"}, {"smiles": "CC[C@@H](CO)NC(=O)[C@@H]1C=C2c3cccc4[nH]cc(c34)C[C@H]2N(C)C1", "note": "[Methylergonovine] (44 µM)", "perturbation Mahalanobis distance": "3.37 (inactive)"}, {"smiles": "CC(C)(O)C(=O)Nc1ccc([N+](=O)[O-])c(C(F)(F)F)c1", "note": "[Hydroxyflutamide] (27.1 µM)", "perturbation Mahalanobis distance": "4.63 (inactive)"}]}]}
